High-throughput results (PubChem)
In the library only some 12% were active in any assay of this set; here they are far more common.
PLK1 PBD block: inhibitors of human PLK1 polo-box domain binding. P53350. Plk1 PBD binding of FITC phosphopeptide, fluorescence polarization. Potency, µM, for the others: max response, negative = inhibition, most hits filed as inhibitors. 360,000 compounds, 2.8% hits; further: potency means the concentration at half of the fitted maximal effect; series mostly up to about 57 µM; on the % scale 0 is the no-effect control and ±100 the full control effect; nearly all actives have a fitted effect of over 65% in size
HP1b chromo inh: blocks HP1-beta chromodomain binding to methylated histone tails. AlphaScreen HP1-beta / biotin-H3K9me3 peptide binding. AID 540317. 390,000 compounds, 0.56% hits. P83916. Potency, µM (highest dose often 114 µM), for inactives: at the top dose activity change, negative = inhibition, most hits filed as inhibitors; further: potency means the concentration at half of the fitted maximal effect; nearly all actives have a fitted effect of over 70% in size
Target sequence (P83916 whole entry, looked up): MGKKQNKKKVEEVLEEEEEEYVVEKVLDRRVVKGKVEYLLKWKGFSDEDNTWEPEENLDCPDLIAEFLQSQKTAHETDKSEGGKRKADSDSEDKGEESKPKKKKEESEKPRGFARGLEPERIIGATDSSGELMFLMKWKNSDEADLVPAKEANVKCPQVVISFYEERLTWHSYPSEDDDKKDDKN
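Compound inhibition of the preformed complex between 50 nM HP1-beta and 50 nM biotinylated H3K9me3 peptide was read by AlphaScreen. Buffer was PBS pH 7.4 with 0.01% Tween-20. Incubations ran 30 min at room temperature, with 10 ug/mL donor/acceptor beads.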
G9a inh: blocks human histone lysine methyltransferase G9a; Potency, µM (titrated, usually from 102 µM), for the others: top-dose activity, negative = inhibition, most hits filed as inhibitors; G9a H3K9 monomethylation, AlphaScreen, 2 h; 350,000 compounds, 8.8% hits; further: potency means the concentration at half of the fitted maximal effect; on the % scale 0 is the no-effect control and ±100 the full control effect; nearly all actives have a fitted effect of over 75% in size
Target sequence (Q96KQ7 913-1193 limits assumed): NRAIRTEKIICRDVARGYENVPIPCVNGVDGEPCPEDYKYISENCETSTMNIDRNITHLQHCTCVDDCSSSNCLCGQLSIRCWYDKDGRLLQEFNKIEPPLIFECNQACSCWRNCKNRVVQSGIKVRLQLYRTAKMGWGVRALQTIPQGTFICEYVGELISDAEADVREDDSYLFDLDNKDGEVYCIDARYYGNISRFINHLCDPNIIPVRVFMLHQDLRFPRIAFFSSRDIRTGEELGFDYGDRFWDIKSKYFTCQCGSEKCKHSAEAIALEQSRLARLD
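Chemiluminescent proximity detection of H3K9 monomethylation, read after 10 min bead incubation in the dark. Reaction: 20 nM G9a, 500 nM biotin-H3K9 peptide, 20 uM SAM cofactor, 2 h, room temperature, following 15 min enzyme-compound preincubation.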
BAZ2B inh: inhibitors of human BAZ2B bromodomain | Q9UIF8 | AlphaScreen BAZ2B-H3K14Ac peptide displacement | Potency, µM (titrated, usually from 114 µM), for inactives: at the top dose activity change, negative = inhibition, hits mostly inhibitors | 360,000 compounds, 4.4% hits; further: potency means the concentration at half of the fitted maximal effect; on the % scale 0 is the no-effect control and ±100 the full control effect; nearly all actives have a fitted effect of over 60% in size
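Protein-peptide AlphaScreen: BAZ2B 50 nM, b-H3K14Ac 50 nM, 1x PBS pH 7.4 + 0.01% Tween-20. Preincubation 30 min RT; cpd 30 min RT (top 110 uM); beads 20 min RT, light-protected.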
JMJD2A Tudor: inhibitors of human JMJD2A Tudor domain; O75164; AlphaScreen JMJD2A-Tudor / H3K4me3 peptide binding; Potency, µM (doses to about 114 µM), for the others: at the top dose activity change, negative = inhibition, actives largely listed as inhibitors; 390,000 compounds, 4.4% hits; further: potency means the concentration at half of the fitted maximal effect; on the % scale 0 is the no-effect control and ±100 the full control effect; nearly all actives have a fitted effect of over 50% in size
PI5P4K alpha inh: inhibitors of human PI5P4K alpha; max response, %; 330,000 compounds, 1.2% hits; PI5P4Kalpha enzyme, ADP-Glo luminescence, 60 min; active compounds read low; AID 652105; active means max response of -50% or lower; inconclusive means between -30% and -50%; inactive means -30% or higher; further: value at the top dose of about 77 µM; on the % scale 0 is the no-effect control and ±100 the full control effect
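Single end-point luminescence (ADP-Glo) quantified ADP from PI5P4Kalpha turnover; ATP 5 microM final, 1 h at RT, 0.1% CHAPS and 0.28 mM EGTA in HEPES pH 7.4.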
The depositor's hits bear a star; [ ] = another dose, or the depositor's remark. Unless noted, the call rests on the fitted dose curve; in most records, active means well fitted curve in the direction sought with a large enough effect; inconclusive means small, poorly fitted or top-dose-only effect, or another doubt; inactive means no such curve, though single readings can be large; an effect the other way counts as inactive or inconclusive.

How did COc1cc2c(cc1OC)CN(CCOc1ccc(Br)cc1)CC2 do in these assays?
PLK1 PBD block: -3%; HP1b chromo inh: 24%; G9a inh: -19%; BAZ2B inh: -24%; JMJD2A Tudor: -25%; PI5P4K alpha inh: -8

How did O=C(CN1C(=O)COc2ccc(S(=O)(=O)N3CCCC3)cc21)NCCc1ccc(Cl)cc1 do in these assays?
HP1b chromo inh: 43%; G9a inh: 3%[59 µM]; BAZ2B inh: -3%; JMJD2A Tudor: -15%

How did CCn1cc(/C=C(\NC(=O)c2ccc(OC)cc2)C(=O)N2CCN(C)CC2)c2ccccc21 do in these assays?
PLK1 PBD block: -5%; HP1b chromo inh: 24%; G9a inh: -7%[12.7 µM]; BAZ2B inh: -10%; JMJD2A Tudor: -23%; PI5P4K alpha inh: 2

Results for CCOC(=O)C1CCCN(C(=O)COC(=O)c2ccc(C#N)cc2)C1 (stereo unspecified) ?
PLK1 PBD block: -2%; HP1b chromo inh: 22%; G9a inh: inconclusive; BAZ2B inh: -9%; JMJD2A Tudor: 8%; PI5P4K alpha inh: -6

How did CN(C(=O)c1cccc(NC(=O)Cc2ccc(NC(=O)C3CCCN(S(=O)(=O)c4cccc([N+](=O)[O-])c4)C3)cc2)c1)C1CCCC1 (stereo unspecified) do in these assays?
PLK1 PBD block: inconclusive; HP1b chromo inh: 19%; JMJD2A Tudor: -32%; PI5P4K alpha inh: inconclusive

How did COc1ccc(Nc2cc(C)nc(-n3nc(C)cc3C)n2)cc1Cl do in these assays?
HP1b chromo inh: 10%[57 µM]; G9a inh: 25%[59 µM]; BAZ2B inh: 6.3µM*; JMJD2A Tudor: inconclusive

How did O=C(CSc1nnc(-c2ccccc2)c(-c2ccccc2)n1)Nc1ncc(Cl)cc1Cl do in these assays?
PLK1 PBD block: -4%; HP1b chromo inh: 9%; G9a inh: 14µM*; BAZ2B inh: inconclusive; JMJD2A Tudor: -13%; PI5P4K alpha inh: -4

Results for Cc1cccc(N2CCN(Cc3nnc(-c4ccc5c(c4)OCO5)o3)CC2)c1C ?
HP1b chromo inh: 14%; G9a inh: -1%[59 µM]; BAZ2B inh: -2%; JMJD2A Tudor: -7%

What do the screens show for `COc1ccc(S(=O)(=O)N2CCC(C(=O)N3CCCCCC3)CC2)cc1`?
PLK1 PBD block: 11µM*; HP1b chromo inh: 3%; G9a inh: inconclusive; BAZ2B inh: -25%; JMJD2A Tudor: -14%[11.4 µM]; PI5P4K alpha inh: -24

Results for O=P(c1ccccc1)(c1ccccc1)C(O)c1ccccn1 (stereo unspecified) ?
PLK1 PBD block: -7%; HP1b chromo inh: 35%; BAZ2B inh: 20µM*; JMJD2A Tudor: inconclusive; PI5P4K alpha inh: 0

Results for CCN(C(=O)CSc1nnc(Nc2ccccc2C)s1)C1CCS(=O)(=O)C1 (stereo unspecified) ?
PLK1 PBD block: -8%; HP1b chromo inh: 22%; G9a inh: 50µM*; BAZ2B inh: 9%; JMJD2A Tudor: -14%; PI5P4K alpha inh: 7

How did CCOc1ccc2nc(NC(=O)CN3C(=O)NC4(CCCC4)C3=O)sc2c1 do in these assays?
PLK1 PBD block: -12%; HP1b chromo inh: -1%; G9a inh: 50µM*; BAZ2B inh: -2%; JMJD2A Tudor: -23%; PI5P4K alpha inh: -6

Results for COc1cc([C@@H]2Nc3c(F)cccc3[C@@H]3C=CC[C@@H]32)cc(Br)c1OC ?
HP1b chromo inh: 29%; G9a inh: -1%[59 µM]; BAZ2B inh: 4%; JMJD2A Tudor: 2%

Results for O=C1Nc2ccccc2CN2C(=O)c3cc(Cl)ccc3NC(=O)C12 (stereo unspecified) ?
PLK1 PBD block: -7%; PI5P4K alpha inh: 2

What do the screens show for `Cc1cc(C)cc(C(=O)NCCc2sc(-c3ccc(F)cc3)nc2C)c1`?
HP1b chromo inh: 34%; G9a inh: -6%[12.7 µM]; BAZ2B inh: -10%; JMJD2A Tudor: 1%

How did COc1cc(CN2CCN(c3cccc(Cl)c3)CC2)cc(OC)c1OC do in these assays?
PLK1 PBD block: -4%; HP1b chromo inh: inconclusive; G9a inh: 13µM*; BAZ2B inh: 50µM*; JMJD2A Tudor: 3.5µM*

Results for Cc1ccccc1N(C(=O)c1csnn1)C(C(=O)NC1CCCC1)c1ccncc1 (stereo unspecified) ?
PLK1 PBD block: -8%; HP1b chromo inh: 3%; G9a inh: 10%; BAZ2B inh: -11%; JMJD2A Tudor: -9%; PI5P4K alpha inh: -1

What do the screens show for `Cc1cccc(NS(=O)(=O)c2ccc3c(c2)[C@H]2C=CC[C@H]2[C@@H](c2ccc(F)cc2)N3)c1`?
HP1b chromo inh: inconclusive; G9a inh: 13µM*; BAZ2B inh: -37%; JMJD2A Tudor: inconclusive

How did Clc1cccc(CN2CCCCCC2)c1 do in these assays?
PLK1 PBD block: -4%; HP1b chromo inh: -37%; G9a inh: 11µM*; BAZ2B inh: inconclusive; JMJD2A Tudor: 40µM*; PI5P4K alpha inh: -3

What do the screens show for `COC[C@@H]1CCCN1[C@H]1CS(=O)(=O)N[C@@H]1COCc1ccccc1`?
PLK1 PBD block: -13%; PI5P4K alpha inh: -1

Results for CCNC(=O)CN(c1ccccc1OC)S(=O)(=O)c1cccs1 ?
PLK1 PBD block: -3%; HP1b chromo inh: 8%; G9a inh: 4%[59 µM]; BAZ2B inh: 4%; JMJD2A Tudor: -14%; PI5P4K alpha inh: 1

How did CCN1CCC(O)(/C=C/c2ccc(C(C)C)cc2)C(C(=O)/C=C/c2ccc(C(C)C)cc2)C1 (stereo unspecified) do in these assays?
PLK1 PBD block: -29%; HP1b chromo inh: inconclusive; JMJD2A Tudor: 32µM*; PI5P4K alpha inh: -1

Results for Cc1cc(=O)n(Cc2ccccc2)c2ccccc12 ?
PLK1 PBD block: 21µM*; HP1b chromo inh: 28%; G9a inh: -5%; BAZ2B inh: inconclusive; JMJD2A Tudor: -29%; PI5P4K alpha inh: 2

Results for N#CC1=C2SCCN2C(=O)C(C#N)C12CCCCC2 (stereo unspecified) ?
PLK1 PBD block: -9%; HP1b chromo inh: 19%; G9a inh: 22µM*; BAZ2B inh: -38%; JMJD2A Tudor: -25%; PI5P4K alpha inh: 0

How did Cc1ccc(S(=O)(=O)CCc2nnc(NC(=O)c3ccccn3)s2)cc1 do in these assays?
PLK1 PBD block: -5%; HP1b chromo inh: 47%; G9a inh: 12%; BAZ2B inh: 3.2µM*; JMJD2A Tudor: 11µM*; PI5P4K alpha inh: -3

What do the screens show for `COc1ccc(NC2CCCN(C(=O)C3=NNC(=O)CC3)C2)cc1` (stereo unspecified)?
PLK1 PBD block: 2%; PI5P4K alpha inh: 1

How did COc1ccc2c(Sc3ccc(C)cc3)c(C(=O)NCc3ccc(F)cc3)[nH]c2c1 do in these assays?
HP1b chromo inh: 11%; G9a inh: inconclusive; BAZ2B inh: -22%; JMJD2A Tudor: -30%
